# Hits are enriched below; roughly 3.5% of the tested compounds scored in any of these assays.
# TEAD-YAP inh – TEAD-YAP interaction inhibition; AID 1259422; HEK-TIYL cells, TEAD-Gal4/YAP UAS-luciferase luminescence; inhibition, % at 9.12 µM; 1.4% of 640,000 active; in the data active means inhibition above about 32%;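 further: 0% = median of test compound wells and 100% = reference inhibitor wells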
# GPR151 activ – activators of human GPR151. PathHunter beta-arrestin GPR151 cells, luminescence. 1% of 650,000 active. activation, % at 11.2 µM; in the data active means activation above about 4.9%;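 further: 0% = median of compound wells and 100% = cells with positive control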
# MITF primary – human MITF inhibition, primary screen | O75030 | AlphaScreen MITF homodimerization, bead proximity signal | inhibition, % at 2.6 µM | 0.91% of 650,000 active; in the data active means inhibition above about 50%;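 further: 0% = vehicle wells with protein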
# FBW7 activator – human FBW7 E3 ligase activation, primary screen; Q969H0; normalized activity (activation), % at 26.1 µM; AlphaScreen FBW7–phospho-cyclin E peptide binding, activator screen; 0.13% of 650,000 active; in the data active means normalized activity above about 1.9%;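 further: purified mutant Fbw7 with reduced substrate affinity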
# GPR151 confirm – confirmation of human GPR151 activators. shares compounds with GPR151 activ. GPR151 PathHunter beta-arrestin cells, luminescence, 90 min; % of EA-reagent control over plate median. activation, % at 11.2 µM. 6,700 tested, under 10 active. AID 1508609;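 active means mean percent activation across replicates above the confirmation screen cutoff of 4.91%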
# GPR119 ag – counter-screen for GPR151 activators: effect on human GPR119; 0.3% of 6,700 active; GPR119 PathHunter beta-arrestin cells, luminescence, 90 min; 0 = compound-well median, 100 = enzyme-acceptor control; shares compounds with GPR151 activ; activation, % at 11.2 µM; AID 1508611;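 active means mean percent activation in the counterscreen above 29.09%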;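 further: counterscreen on off-target GPR119 to flag nonselective hits from the GPR151 activator screen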
# Target sequence (Q8TDV5 whole entry, looked up): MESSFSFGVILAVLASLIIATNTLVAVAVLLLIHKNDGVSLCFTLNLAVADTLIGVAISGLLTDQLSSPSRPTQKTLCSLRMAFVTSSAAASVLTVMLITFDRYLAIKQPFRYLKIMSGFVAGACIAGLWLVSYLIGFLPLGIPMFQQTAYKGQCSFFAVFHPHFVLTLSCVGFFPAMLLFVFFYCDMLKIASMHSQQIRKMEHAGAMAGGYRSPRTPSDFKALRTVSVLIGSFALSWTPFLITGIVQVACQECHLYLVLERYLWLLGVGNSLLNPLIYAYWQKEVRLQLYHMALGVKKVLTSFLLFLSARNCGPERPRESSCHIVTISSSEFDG
# * = called active by the depositor; / = not tested or not shown.
SMILES,TEAD-YAP inh,GPR151 activ,MITF primary,FBW7 activator,GPR151 confirm,GPR119 ag
O=C(NCCCNc1ccc([N+](=O)[O-])cc1)c1ccc(F)cc1,8.3,5.7*,-16.1,0.0,-1.1,-4.8
CC1=C(NCc2ccccc2)CCC1=O,7.3,6.0*,12.4,0.1,-0.6,-4.2
CC(=O)N/C(=N\c1nc(C)cc(C)n1)Nc1cccc(C)c1,3.0,-0.2,12.7,1.1,/,/
Cc1ccc(C(=O)COC(=O)C(C)N2C(=O)C3C4CCC(C4)C3C2=O)cc1 (stereo not drawn),-15.9,5.4*,36.1,-0.2,-1.1,-13.2
CCc1ccccc1NC1=NS(=O)(=O)c2ccccc21,-6.7,0.8,-4.4,-0.2,/,/
O=C(NCC1Cc2cccc(-c3cncnc3)c2O1)c1cccc(-c2ccco2)c1 (stereo not drawn),7.3,-0.5,0.0,-0.1,/,/
CC1=C(C(=O)Nc2nc3ccccc3s2)C(c2ccc(C)cc2)C2=C(CC(C)(C)CC2=O)N1 (stereo not drawn),14.9,6.5*,-4.2,0.4,0.9,17.8
c1ccc(CN2CCN(c3ncccn3)CC2)nc1,-1.6,-2.6,13.7,0.8,/,/
O=C(COc1ccccc1[N+](=O)[O-])Nc1cccc(Cl)c1N1CCOCC1,13.4,5.0*,-1.5,0.1,-0.6,-2.7
O=S(=O)(c1ccc(S(=O)(=O)N2CCC3(CC2)OCCO3)cc1)N1CCCC1,-2.8,-0.6,6.8,0.2,/,/
CCOC(=O)c1sc(NC(=O)CSc2ncnc3sc(C)c(C)c23)c(C(=O)OCC)c1C,8.8,6.4*,10.4,-0.1,0.8,8.2
CC(C)NC(=O)c1cc(=O)[nH]c2ccc(S(=O)(=O)N3CCCC3)cc12,9.1,6.3*,13.2,0.7,-0.2,-0.6
CSc1nc2sccn2c(=O)c1C(=O)NC1CCC(O)CC1 (stereo not drawn),2.5,6.8*,-4.9,0.0,0.2,8.6
O=C(Nc1ccc([N+](=O)[O-])cc1Cl)c1cnn2cc(Br)cnc12,0.3,7.2*,2.5,0.3,-0.6,5.9
CC1NC(=O)c2cc(N)ccc2NC1=O (stereo not drawn),5.2,-0.6,-0.3,-0.2,/,/
O=C1N(Cc2cccs2)c2ccccc2C1(O)c1c[nH]c2ccccc12 (stereo not drawn),16.9,-1.1,3.6,0.1,/,/
Nc1c(C(=O)Nc2ccc3c(c2)OCCO3)sc2nc(-c3cccs3)ccc12,11.0,6.3*,-5.6,0.0,-0.7,-1.7
CC(C)(C)NC(=O)CN(Cc1ccccc1)S(=O)(=O)c1ccc(F)cc1,11.7,5.3*,0.2,0.1,0.1,-1.9
COc1cc(/C=C/C(=O)NC(C)c2ccccc2)ccc1OCC#N (stereo not drawn),7.5,2.5,1.1,0.0,/,/
COc1ccccc1C(=O)Nc1noc2ccccc12,27.3,-4.7,14.8,0.1,/,/
CCN(CC)c1nc(Nc2nc3ccccc3n2C)nc(NC2CC2)n1,5.6,7.5*,17.3,0.2,0.3,0.5
Cc1ccc2nc(/C(C#N)=C\c3ccccc3OCC#N)[nH]c2c1,-27.8,5.1*,10.0,0.0,1.9,6.9
CC(C)(C)n1nc2c(c1NC(=O)c1cc(Cl)ccc1Cl)CSC2,3.3,-0.8,4.0,0.0,/,/
Cc1csc(S(=O)(=O)N2CCC(CO)(Cc3ccccc3Cl)CC2)c1,-10.4,27.3*,-3.5,0.0,-1.1,-7.1
Cc1cc(CN(C)C(=O)CC2(c3cccc(F)c3)CC(=O)N(Cc3cccnc3)C2=O)n[nH]1 (stereo not drawn),-0.2,12.2*,13.3,0.3,-0.1,6.7
SMILES,TEAD-YAP inh,GPR151 activ,MITF primary,FBW7 activator,GPR151 confirm,GPR119 ag
CC(C)(C)NCC(=O)Nc1c2c(nc3c1CCC3)CCC2,-1.2,1.0,-1.5,-0.2,/,/
O=C(Oc1ccccc1)N1CCN2C(=O)[C@H]3CCCN3C(=O)[C@H]2C1,11.1,0.8,8.1,0.6,/,/
CCCC(=O)Nc1cccc(Oc2ccc3c(c2)C(=O)NC3=O)c1,-3.8,6.0*,-8.9,-0.1,-0.5,-7.8
O=C1NC(=S)S/C1=C/c1cc(Cl)ccc1O,-2.2,-0.2,2.2,0.0,/,/
C/C(=C\c1ccccc1)C(=O)NCCc1ccccc1,-13.2,14.6*,-4.9,0.0,1.1,-7.4
COc1ccccc1N1CCN(C2CCCN(S(=O)(=O)c3ccc(C)cc3)C2)CC1 (stereo not drawn),1.0,0.6,-5.7,-0.1,/,/
Cc1cc(OCCCNCCN(C)C)ccc1[N+](=O)[O-],-5.7,5.4*,-3.5,-0.2,-0.3,-10.5
CCOC(=O)c1cnc2c(OC)cccc2c1Nc1cccc(C(=O)O)c1,-2.7,5.3*,11.4,-0.1,1.7,12.1
CCOC(=O)c1c(NC(=O)Cc2ccc(OC)cc2)sc(C(=O)Nc2cc(C(F)(F)F)ccc2Cl)c1C,-1.8,-0.3,2.8,0.0,/,/
Cc1c(NC(=O)c2ccc(OCc3c(F)cccc3Cl)cc2)c(=O)n(-c2ccccc2)n1C,4.8,8.3*,4.4,0.0,1.5,-1.7
CC(C)OC(=O)C1C2C=CC3(CN(Cc4ccccc4)C(=O)C13)O2 (stereo not drawn),-1.9,5.5*,-1.1,0.0,-1.6,-8.0
COc1ccc(/C=N/NS(=O)(=O)c2ccccc2)cc1CSc1ccccn1,-6.2,-0.5,9.8,0.1,/,/
NC(=O)c1ccccc1OCC(=O)Nc1cccc(C(F)(F)F)c1,-69.5,-0.1,-1.4,-0.2,/,/
COc1cc(C2c3c(oc4ccc(F)cc4c3=O)C(=O)N2c2nccs2)ccc1O (stereo not drawn),7.6,6.2*,8.8,0.2,-0.7,4.0
CCOC(=O)C1=C(C)N=c2s/c(=C\c3ccc(Br)o3)c(=O)n2C1c1cccs1 (stereo not drawn),6.3,4.9*,2.3,-0.1,-1.0,0.5
O=C(O)c1cccc(-c2cnc(NCCCc3ccccc3)c3nccn23)c1,-3.0,-0.7,-24.8,0.3,/,/
COc1ccccc1N1CCN(CCN2CCN(C)CC2)CC1,-2.0,12.5*,4.8,-0.1,0.2,-10.6
Cc1cccc(NC(=O)N(C2=NCCC2)c2cc(C)cc(C)c2)c1,-6.3,1.8,1.9,0.0,/,/
c1coc(CNc2nc3ccccc3n2CCN2CCOCC2)c1,-19.4,9.8*,-10.9,0.2,0.1,18.8
O=C(c1cc(-c2ccccc2)on1)N1CCN(S(=O)(=O)C2CC2)CC1,-3.0,-0.8,0.8,0.0,/,/
CC(C)NC(=O)N1CCC(c2nnc(C(C)C)o2)CC1,-3.9,-0.9,-9.3,0.2,/,/
Cc1ccc(C)c(N2CCN(C(=O)c3ccc(S(=O)(=O)c4ccccc4Cl)c([N+](=O)[O-])c3)CC2)c1,8.2,1.6,4.5,-0.3,/,/
CCOc1cc2[nH]c(=O)n(Cc3cccc(OC)c3)c(=O)c2cc1OCC,5.2,8.5*,-3.3,-0.1,-0.2,-7.8
Cn1cc(S(=O)(=O)NCCC(c2ccccc2)c2ccccc2)c(=O)n(C)c1=O,0.0,4.9*,10.6,1.2,0.4,5.8

# Screening data: PubChem BioAssay, The Scripps Research Institute Molecular Screening Center
